Laboratory results as given in PubChem BioAssay (NCI).
This is part of a sample that, as a whole, favours compounds with a hit. Of some 83,000 tested, about 20% had one in any assay.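 Plates (96-well) were seeded with cells, treated with compound at one concentration, and incubated for 48 hours before percent growth was determined.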 Values without a mark were called inactive. Active and inactive are the calls of the source. The calls were made as follows: active = growth percent below 10; inactive = the rest.

Columns and labels:
Test in all cases: NCI-60 one-dose screen, 48 h (100 = growth as untreated, 0 = no growth, -100 = all killed)
Details in all cases: 10 µM unless noted
[1] = system: SR leukemia
[2] = system: RPMI-8226 leukemia
[3] = system: OVCAR-8 ovarian
[4] = system: OVCAR-5 ovarian
[5] = system: OVCAR-4 ovarian
[6] = system: SK-OV-3 ovarian
[7] = system: IGROV1 ovarian
[8] = system: OVCAR-3 ovarian
[9] = system: HS 578T breast
[10] = system: NCI/ADR-RES ovarian
[11] = system: T-47D breast
[12] = system: BT-549 breast
[13] = system: MDA-MB-435 melanoma
[14] = system: SW-620 colon
[15] = system: MCF7 breast
[16] = system: HCT-116 colon
[17] = system: HCC-2998 colon
[18] = system: KM12 colon

| Compound | growth [1] | growth [2] | growth [3] | growth [4] | growth [5] | growth [6] | growth [7] | growth [8] | growth [9] | growth [10] | growth [11] | growth [12] | growth [13] | growth [14] | growth [15] | growth [16] | growth [17] | growth [18] |
| --- | --- | --- | --- | --- | --- | --- | --- | --- | --- | --- | --- | --- | --- | --- | --- | --- | --- | --- |
| Cc1cc(N/N=C/c2nc(-c3ccccc3)oc2C)c2cc(Br)ccc2n1 | -4.64% (active) | 11.9% | 42.5% | 96.3% | 1.21% (active) | 78.3% | 78.6% | 109% | 85.8% | 78.9% | 75.6% | 93.4% | 43.4% | 28.4% | 46.2% | 42% | 100% | 82% |
| C=C[C@@H]1C[C@@H]2Cc3c(C)cc(C)cc3N1O2 | 6.7% (active) | 74.7% | 98% | 86.5% | 83.6% | 105% | 106% | 103% | 92.1% | 102% | 115% | 112% | 101% | 102% | 97.6% | 104% | 103% | 104% |
| CCOc1cc2c(Cl)ncnc2c(OCC)c1OCC | 4.52% (active) | 15.5% | 99.6% | 96.7% | 94.9% | 108% | -65.2% (active) | 3.36% (active) | 94.7% | 92.5% | 76.3% | 75.1% | 78.5% | 59.2% | 52.4% | 49.6% | -45.3% (active) | 71.6% |
| CCN(CC)c1ccc(CNc2ccnc3ccccc23)cc1 | 9.72% (active) | 25.2% | 47.4% | 81.7% | 17.1% | 61.4% | 78.2% | 52.5% | 90.1% | 40% | 29% | 45.4% | 48.2% | 70.8% | 33.3% | 30.3% | 36.9% | 73.6% |
| Cc1nc2c3c(ncn2n1)Oc1c(c(=O)[nH]c2ccccc12)C3c1ccc(Cl)cc1 (centres undefined) | 100% | 86.2% | 97.3% | 101% | 97% | 116% | 89.3% | 99.2% | 99.7% | 94.7% | 86% | -52.7% (active) | 102% | 95.4% | 91.6% | 88.8% | 102% | 99.2% |
| C=CCn1cc(-c2nc3ccccc3s2)c2cc(-c3ccc4c5c(cccc35)C(=O)N(CCN3CCNCC3)C4=O)ccc21 | 4.31% (active) | 46.7% | 13.7% | 90.3% | 88.5% | 101% | 68.1% | 105% | 91.8% | 83.1% | 82.4% | 91.3% | 90.7% | 26.8% | -65.8% (active) | 29.7% | 87.5% | 98.5% |
| CCCCC(CC)OC(=O)C(Br)CC (centres undefined) | 94.3% | 113% | 101% | 106% | 90.6% | 114% | 105% | 104% | 101% | 98.7% | 103% | 100% | 109% | 114% | 102% | 101% | 104% | 101% |
| C=C1C(=O)O[C@H]2[C@H]1CC/C(Cn1cc(CNC(=O)c3cc4ccccc4[nH]3)nn1)=C\CC[C@@]1(C)O[C@@H]21 | 4.37% (active) | -11.5% (active) | 44.8% | 110% | 83% | 106% | 71% | 3.43% (active) | 99.9% | 101% | 48.7% | 87.9% | 26.5% | -32.5% (active) | 9.93% (active) | 4.22% (active) | 96% | 68.9% |
